Sampled rows, rich in hits. Any-hit rate of the full collection: about 12%.
G9a block: qHTS Assay for Inhibitors of Histone Lysine Methyltransferase G9a; Histone-lysine N-methyltransferase EHMT2 (Homo sapiens), Q96KQ7; G9a H3K9 monomethylation, AlphaScreen, 2 h; Potency, µM (titrated, usually from 102 µM), inactives show at the highest dose activity, negative = inhibition, most hits filed as inhibitors; hit rate 8.8% among 350,000; AID 504332, 2011; further: on the % scale 0 is the no-effect control and ±100 the full control effect; nearly all actives have a fitted effect of over 75% in size
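AlphaScreen detection with an anti-monomethyl H3K9 antibody quantified product after a 2 h room-temperature reaction containing 500 nM biotinylated H3K9 peptide, 20 µM SAM and 20 nM enzyme, which had been preincubated 15 min with compound.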
Sfp PPTase inh: qHTS Assay for Inhibitors of Bacillus subtilis Sfp phosphopantetheinyl transferase (PPTase) | Potency, µM, for inactives: largest response in the series, negative = inhibition, hits mostly inhibitors | hit rate 3.5% among 310,000 | Biochemical Sfp PPTase activity, qHTS | 4'-phosphopantetheinyl transferase ffp (Bacillus subtilis), Q9F4F7;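 further: the enzyme is Sfp with the accession as filed and its product quenches rhodamine fluorescence; 0% = enzyme reaction without inhibitor and -100% = no enzyme wells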
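Buffer: 50 mM Hepes-Na pH 7.6, 10 mM MgCl2, 0.01% Nonidet P-40, 0.01% BSA. Enzyme 15 nM, pre-exposed to compound 15 min; substrates then added and fluorescence change tracked over 30 min.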
PLK1 PBD block: qHTS for Inhibitors of PLK1-PDB (polo-like kinase 1 - polo-box domain): Primary Screen; Serine/threonine-protein kinase PLK1 (Homo sapiens), P53350; Plk1 PBD binding of FITC phosphopeptide, fluorescence polarization; Potency, µM, for inactives: max response, negative = inhibition, most hits filed as inhibitors; hit rate 2.8% among 360,000; AID 720504, 2013; further: series mostly up to about 57 µM; on the % scale 0 is the no-effect control and ±100 the full control effect; nearly all actives have a fitted effect of over 65% in size
Target sequence (P53350 whole entry, looked up, the tested form may be a part): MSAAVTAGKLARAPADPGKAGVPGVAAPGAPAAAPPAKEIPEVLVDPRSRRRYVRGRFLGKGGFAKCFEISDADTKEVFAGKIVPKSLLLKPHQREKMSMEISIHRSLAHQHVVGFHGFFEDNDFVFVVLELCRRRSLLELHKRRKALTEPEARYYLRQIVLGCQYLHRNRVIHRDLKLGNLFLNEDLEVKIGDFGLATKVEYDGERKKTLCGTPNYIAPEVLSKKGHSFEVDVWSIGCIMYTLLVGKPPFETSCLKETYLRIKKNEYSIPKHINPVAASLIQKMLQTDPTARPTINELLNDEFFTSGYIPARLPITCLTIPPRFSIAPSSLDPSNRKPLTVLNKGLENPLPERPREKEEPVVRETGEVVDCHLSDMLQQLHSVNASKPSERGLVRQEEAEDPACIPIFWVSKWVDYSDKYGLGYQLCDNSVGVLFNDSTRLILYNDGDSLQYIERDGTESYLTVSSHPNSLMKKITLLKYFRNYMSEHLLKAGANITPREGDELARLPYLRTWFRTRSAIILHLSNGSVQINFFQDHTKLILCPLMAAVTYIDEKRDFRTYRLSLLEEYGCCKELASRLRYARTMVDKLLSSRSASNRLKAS
HP1b chromo inh: HTS for Inhibitors of HP1-beta Chromodomain Interactions with Methylated Histone Tails | AlphaScreen HP1-beta / biotin-H3K9me3 peptide binding | Potency, µM (doses to about 114 µM), for the others: top-dose activity change, negative = inhibition, hits mostly inhibitors | hit rate 0.56% among 390,000 | AID 540317, 2011; further: nearly all actives have a fitted effect of over 70% in size
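HP1-beta protein (50 nM final) preincubated 30 min at room temperature with biotinylated H3(1-18)K9me3 peptide (50 nM) in PBS pH 7.4, 0.01% Tween-20, then compound added for 30 min. AlphaScreen streptavidin donor/nickel chelate acceptor beads (10 ug/mL final), 30 min dark, luminescence read.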
JMJD2A Tudor inh: qHTS Assay for Inhibitors of JMJD2A-Tudor Domain; Lysine-specific demethylase 4A (Homo sapiens), O75164; AlphaScreen JMJD2A-Tudor / H3K4me3 peptide binding; Potency, µM (doses to about 114 µM), inactives show top-dose activity change, negative = inhibition, usual class: inhibitors; hit rate 4.4% among 390,000; AID 504339, 2011; further: on the % scale 0 is the no-effect control and ±100 the full control effect; nearly all actives have a fitted effect of over 50% in size
BAZ2B block: qHTS Assay for Inhibitors of BAZ2B; AID 504333, 2011; AlphaScreen BAZ2B-H3K14Ac peptide displacement; hit rate 4.4% among 360,000; Potency, µM (top dose mostly 114 µM), for the others: top-dose activity change, negative = inhibition, hits mostly inhibitors; further: on the % scale 0 is the no-effect control and ±100 the full control effect; nearly all actives have a fitted effect of over 60% in size
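Complex of BAZ2B and biotin-H3K14Ac (50 nM apiece) forms over 30 min at RT, then faces library compounds up to 110 uM for another 30 min; AlphaScreen beads added, 20 min dark incubation, luminescence read.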
Starred values were filed as active, the others as inactive; ? = inconclusive; . = no result shown; [ ] = remark or other dose. The call rests on the fitted dose curve; in most records, active means well fitted curve in the direction sought with a large enough effect; inconclusive means small, poorly fitted or top-dose-only effect, or another doubt; inactive means no such curve, though single readings can be large; an effect the other way counts as inactive or inconclusive. Potency means the concentration at half of the fitted maximal effect.

SMILES	G9a block	Sfp PPTase inh	PLK1 PBD block	HP1b chromo inh	JMJD2A Tudor inh	BAZ2B block
CN(Cc1ccccc1F)C(=O)CN1c2cccc3cccc(c23)S1(=O)=O	11%[2.33 µM]	.	0%	40%	-6%	8%
Cc1ccc(C(NC(=O)N2CCOCC2)C(Cl)(Cl)Cl)cc1F (stereo not drawn)	-13%	5%	27µM*	12%	-17%	-3%
Cc1[nH]n(C(N)=S)c(=O)c1N=Nc1cccc([N+](=O)[O-])c1C	56µM*	12%	-7%	6%	?	?
O=C(CSc1ccc(-c2ccc(Br)cc2)nn1)NC1CCCC1	.	-2%	-1%	28%	-3%	-2%
CC(=O)CCc1c(C)c2cccc(C)c2[nH]c1=O	?	3%	-8%	-12%	-20%	?
COC(=O)c1ccc(/C=N/Nc2nc(-c3ccccc3)cs2)cc1	?	-13%	-8%	26%	-17%	-2%
COc1ccc(C(=O)N/N=C/c2ccccn2)cc1OC	3%	?	1%	7%	?	?
C#CC(CC)(CC)NC(=O)c1cc(S(=O)(=O)N2CCCCC2)ccc1N1CCOCC1	-3%	.	-1%	43%	6%	-5%
CC(C)NC(=O)Nc1cccc2c1O[C@H](CN(C)S(=O)(=O)c1ccccc1)[C@@H](C)CN([C@H](C)CO)C2=O	.	.	-5%	82%	-6%	.
COc1ccc2ccc3c(c2c1)N=C[C@]1(O3)N(C)c2ccccc2C1(C)C	29%[0.501 µM]	50µM*	3µM*	?	-28%[11.4 µM]	50µM*
Nc1nc(CSc2nc3ccccc3s2)nc(N2CCOCC2)n1	12%	26%	-1%	16%	-8%	-22%
O=c1c2ccccc2c(-c2ccccc2)nn1-c1cc(Cl)ccc1[N+](=O)[O-]	-8%[59 µM]	14%	-16%	-11%	-29%[11.4 µM]	?
CCOc1ccccc1C(=O)N1CCN(CCc2ccccn2)CC1	5%[59 µM]	.	.	21%	-30%	-16%
NC(=S)NNC(=S)Nc1ccccc1	10µM*	10µM*	?	?	-26%	-16%
CCc1nnc(NC(=O)c2ccc(S(C)(=O)=O)cc2)s1	.	-6%	9.5µM*	1%	-30%[11.4 µM]	-5%
CC(C)CC(=O)Nc1nc(=S)ss1	1.6µM*	16µM*	17µM*	?	?	-36%
CC(=O)Nc1nc(C)c(C(C)(C)C)s1	29%[59 µM]	?	-10%	3%	-12%	-19%
OCCN(CCCn1c(-c2ccncc2)nc2ccccc21)c1nc(CN2CCCCC2)cs1	-22%	12%	-14%	7%	-18%	-1%
O=C(CN(C1CCCCC1)S(=O)(=O)c1ccc(F)cc1)NCC1CCCO1 (stereo not drawn)	.	.	30µM*	?	25µM*	.
CCOc1cc(C(=S)N2CCOCC2)ccc1OS(=O)(=O)c1ccc(C)cc1	35µM*	-27%	?	-17%	-28%	-31%
COc1ccccc1CNC(=O)Cc1ccc(Br)cc1	8%[59 µM]	3%	-11%	36%	-3%	-8%
CCCn1c(C)nc2c(NCCCCN3CCCC3)nc(C)nc21	.	33%	.	.	.	.
CC(O)CNCCCCOc1ccc(OCc2ccccc2)cc1 (stereo not drawn)	15%[59 µM]	1%	4%	12%	-22%	?
Cc1ccc2c(c1)N(CC(=O)Nc1ncccc1C)C(=O)C(C(C)C)O2 (stereo not drawn)	.	1%	1%	-8%	?	-5%
Cc1ccc(C)c(/C=C/C(=O)c2ccccc(=O)c2O)c1	45µM*	?	?	-26%	?	56µM*
SMILES	G9a block	Sfp PPTase inh	PLK1 PBD block	HP1b chromo inh	JMJD2A Tudor inh	BAZ2B block
Cn1c(C(=O)NCCCN2CCOCC2)cc2c(=O)n(C)c3ccccc3c21	?	-9%	-4%	48%	-13%	10%
Clc1ccc(-c2nc(/C=N/N3CCOCC3)c3ccccn23)cc1	28µM*	-14%	-8%	-12%	?	.
COc1ccc(CCC(=O)NCCc2csc(-c3ccc(C(F)(F)F)cc3)n2)cc1	-10%[59 µM]	.	.	17%[57 µM]	-11%	-6%
CCCCOc1ccc(Nc2cc(Cl)ccc2C(=O)O)cn1	30%[0.501 µM]	10%	24µM*	-30%	?	71µM*
Cc1[nH]cnc1CSCCN	?	7.1µM*	-8%	-6%	1µM*	?
CN(C1CCCCC1)S(=O)(=O)Cc1ccccc1	32µM*	?	?	-1%	-10%	2%
COc1ccc(CCNc2nc3cc(OC)c(OC)cc3c3nc(-c4ccccc4)nn23)cc1OC	-28%[59 µM]	.	.	-3%	-3%	?
O=C(CSc1nc2ccccc2c(=O)n1-c1ccc(F)cc1)Nc1ccc(N2CCOCC2)cc1	45µM*	-15%	-4%	25%	0%	-4%
Cc1cc2c(c(=O)o1)C1O[C@](c3ccsc3)(Cc3ccccc31)O2	?	1%	.	.	.	?
CS(=O)(=O)N1N=C(c2cccs2)CC1c1ccco1 (stereo not drawn)	6%[12.7 µM]	10µM*	-17%	16%	-29%	?
CCOC(=O)N1CCN(C(=O)CSCc2ccccc2)CC1	-4%[59 µM]	19%	-9%	46%	-12%	-3%
Cc1cc(N2CCN(C(=O)c3ccco3)CC2)c2ccccc2n1	?	22%	-25%	33%	-14%	-14%
Cc1ccc(-c2cc(C(=O)NCCc3ccccc3)c3ccccc3n2)cc1C	1%[59 µM]	.	.	21%	-6%	6%
Cn1c(=O)n(C)c2cc(NC(=O)CSc3nnc(-c4ccccc4O)n3-c3ccccc3)ccc21	-7%[12.7 µM]	15%	0%	20%	-14%	50µM*
COc1ccc(C(=O)CCC(=O)Nc2ccc(N3CCCCC3)cc2)cc1OC	45µM*	1%	-6%	?	?	35µM*
Cc1cccc(S(=O)Cc2ccc(C(=O)N3CCN(C(=O)c4ccco4)CC3)o2)c1 (stereo not drawn)	-5%	13%	-9%	55%	-1%	-4%
COc1ccccc1NS(=O)(=O)c1ccc(N/N=C/c2c(C)nn(-c3ccccc3)c2N2CCCC2)c([N+](=O)[O-])c1	4.5µM*	16%	-10%	?	?	4.5µM*

Screening data: PubChem BioAssay, National Center for Advancing Translational Sciences (NCATS)
